# Measurements reported in PubChem BioAssay AID624101 (Broad Institute, 2012).
# Among all 70,000 compounds or so, about 120 (0.17%) were called active. Rule as the data show it: active = inhibition above about 34%; inconclusive = no clear call, values can overlap the other calls; inactive = below about 11%. This excerpt belongs to a sample that is enriched for actives.
# Molecular target: Isocitrate dehydrogenase [NADP] cytoplasmic (Homo sapiens) (UniProt O75874)
# Test: PubChem AID 624101;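 also: 0% = DMSO and 100% = no enzyme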
# Conditions: IDH1 R132H reductase, diaphorase/resazurin fluorescence, 60 min; at 10 µM; hits give high values
# Sequence of Isocitrate dehydrogenase [NADP] cytoplasmic (Homo sapiens) (O75874 whole entry R132H): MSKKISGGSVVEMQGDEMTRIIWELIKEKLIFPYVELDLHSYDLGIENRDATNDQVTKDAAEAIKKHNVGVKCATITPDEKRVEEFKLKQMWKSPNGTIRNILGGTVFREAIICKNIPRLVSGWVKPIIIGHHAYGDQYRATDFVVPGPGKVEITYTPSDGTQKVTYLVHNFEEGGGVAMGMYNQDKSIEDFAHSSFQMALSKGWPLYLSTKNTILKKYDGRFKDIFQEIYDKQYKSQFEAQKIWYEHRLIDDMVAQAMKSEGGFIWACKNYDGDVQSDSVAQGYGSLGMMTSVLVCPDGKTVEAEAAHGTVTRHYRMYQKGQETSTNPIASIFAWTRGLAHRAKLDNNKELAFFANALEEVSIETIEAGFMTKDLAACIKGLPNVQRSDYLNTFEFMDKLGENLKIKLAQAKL
row,Structure (SMILES),inhibition
1,O=C(C[C@@H]1C[C@H]2c3cc(NC(=O)C4CCOCC4)ccc3O[C@H]2[C@@H](CO)O1)NCCN1CCCCC1,-0.003% (inactive)
2,CN(C)CC(=O)Nc1ccc2c(c1)[C@H]1C[C@H](CC(=O)NCc3ccccc3)O[C@@H](CO)[C@H]1O2,-0.369% (inactive)
3,CO[C@@H]1CN(C)C(=O)c2cc(NC(=O)C3CC3)ccc2OC[C@H](C)N(C(=O)CN2CCOCC2)C[C@@H]1C,0.377% (inactive)
4,O=C(C[C@@H]1CC[C@H](NC(=O)CN2CCOCC2)[C@@H](CO)O1)NCCc1ccccc1,0.1% (inactive)
5,O=C(Nc1ccc2c(c1)OCO2)N[C@@H]1CC[C@H](CC(=O)N2CCN(c3ccccc3)CC2)O[C@@H]1CO,-0.0065% (inactive)
6,COc1ccccc1-c1cn(CC[C@H]2CC[C@H](NC(=O)Cc3ccccn3)[C@H](CO)O2)nn1,0.087% (inactive)
7,CO[C@@H]1CN(C)C(=O)c2ccc(NC(=O)C3CCCCC3)cc2OC[C@@H](C)N(Cc2nccs2)C[C@@H]1C,0.03% (inactive)
8,CCCC(=O)Nc1ccc2c(c1)C(=O)N(C)C[C@H](OC)[C@@H](C)CN(C(C)=O)[C@H](C)CO2,0.373% (inactive)
9,COc1ccc(-c2cnc3c(c2)C(=O)N([C@@H](C)CO)C[C@@H](C)[C@H](CN(C)C(=O)C2CCCCC2)O3)cc1,-0.366% (inactive)
10,CNC[C@H]1Oc2cc(C#Cc3ccccc3)ccc2S(=O)(=O)N([C@@H](C)CO)C[C@@H]1C,4.92% (inactive)
11,C[C@@H]1CN([C@H](C)CO)C(=O)c2cc(Br)cnc2O[C@@H]1CN(C)C(=O)Nc1ccc(F)cc1,0.064% (inactive)
12,C[C@@H]1CN([C@@H](C)CO)S(=O)(=O)c2ccc(C#Cc3ccncc3)cc2O[C@@H]1CN(C)S(=O)(=O)c1ccccc1,-0.653% (inactive)
13,O=C(NCC[C@H]1CC[C@@H](NC(=O)C2CCCC2)[C@@H](CO)O1)c1cc(Cl)cc(Cl)c1,-0.187% (inactive)
14,COc1ccccc1CNC(=O)C[C@@H]1C[C@H]2c3cc(NC(=O)CN(C)C)ccc3O[C@H]2[C@@H](CO)O1,-0.208% (inactive)
15,COCC(=O)Nc1ccc2c(c1)OC[C@H](C)N(C(=O)COC)C[C@@H](C)[C@H](OC)CN(C)C2=O,-0.0515% (inactive)
16,O=C(N[C@H]1CC[C@@H](CCNS(=O)(=O)c2cccc(Cl)c2)O[C@@H]1CO)c1ccccc1,-0.277% (inactive)
17,CO[C@H]1CC[C@@H]2CCOc3c(C#N)cccc3C(=O)N(C)CCCC(=O)N(C)C[C@@H]1O2,-0.199% (inactive)
18,CO[C@H]1CN(C)C(=O)c2cc(NS(=O)(=O)c3ccccc3)ccc2OC[C@H](C)N(C(=O)NC(C)C)C[C@@H]1C,0.066% (inactive)
19,O=S(=O)(N[C@@H]1CC[C@H](CCn2cc(C3(O)CCCC3)nn2)O[C@@H]1CO)c1ccc(Cl)cc1,0.461% (inactive)
20,C[C@H](CO)N1C[C@H](C)[C@H](CN(C)C(=O)C2CCOCC2)Oc2ncc(-c3ccccc3)cc2C1=O,0.163% (inactive)
21,CO[C@@H]1CN(C)C(=O)c2cc(NC(=O)c3ccc(F)cc3)ccc2OC[C@H](C)N(C(=O)CN(C)C)C[C@H]1C,-0.235% (inactive)

row,Structure (SMILES),inhibition
1,O=C(O)C[C@@H]1C[C@@H]2c3cc(NC(=O)NC4CCCC4)ccc3O[C@@H]2[C@H](CO)O1,-0.0525% (inactive)
2,CN(C)CCCNC(=O)C[C@@H]1C=C[C@H](NC(=O)c2ccccc2F)[C@H](CO)O1,0.626% (inactive)
3,CN1CCN(C(=O)C[C@H]2C[C@@H]3c4cc(NC(=O)NC5CCCC5)ccc4O[C@@H]3[C@@H](CO)O2)CC1,0.0955% (inactive)
4,CO[C@@H]1CN(C)C(=O)c2cc(NC(=O)Nc3cc(F)ccc3F)ccc2OC[C@H](C)N(C)C[C@@H]1C,-0.288% (inactive)
5,CO[C@H]1CN(C)C(=O)c2ccc(NC(=O)c3cc(C)on3)cc2OC[C@H](C)N(C)C[C@H]1C,0.444% (inactive)
6,O=C(Nc1cccc(Cl)c1)N[C@H]1CC[C@H](CCNC(=O)C2CCOCC2)O[C@H]1CO,0.082% (inactive)
7,CCCC(=O)Nc1ccc2c(c1)OC[C@H](C)N(CCC(F)(F)F)C[C@@H](C)[C@H](OC)CN(C)C2=O,-0.114% (inactive)
8,COc1ccc(NC(=O)N[C@H]2CC[C@H](CCn3cc(-c4ccccc4F)nn3)O[C@H]2CO)cc1,-0.29% (inactive)
9,O=C(N[C@@H]1CC[C@H](CCn2cc(C3CC3)nn2)O[C@H]1CO)c1cccnc1,0.0945% (inactive)
10,O=C(C[C@H]1CC[C@@H](NC(=O)Nc2ccc(F)cc2)[C@@H](CO)O1)NCCN1CCCC1,-0.0445% (inactive)
11,CO[C@H]1CN(C)C(=O)c2cc(NC(=O)C3CC3)ccc2OC[C@@H](C)NC[C@H]1C,-0.162% (inactive)
12,COc1ccccc1-c1cnc2c(c1)C(=O)N([C@@H](C)CO)C[C@H](C)[C@@H](CN(C)C(C)=O)O2,-1.01% (inactive)
13,O=C(Cc1ccncc1)NCC[C@H]1CC[C@H](NC(=O)C2CC2)[C@H](CO)O1,0.014% (inactive)
14,O=C(C[C@H]1CC[C@@H](NC(=O)c2ccccc2)[C@@H](CO)O1)NCc1ccncn1,-0.091% (inactive)
15,CO[C@@H]1CN(C)C(=O)c2cc(NS(=O)(=O)CC(F)(F)F)ccc2OC[C@@H](C)N(Cc2ccccn2)C[C@H]1C,0.0375% (inactive)
16,Cc1ccc(S(=O)(=O)N[C@@H]2CC[C@H](CCn3cc(C4(O)CCCC4)nn3)O[C@H]2CO)cc1,0.172% (inactive)
17,C/C=C/c1cnc2c(c1)C(=O)N([C@@H](C)CO)C[C@@H](C)[C@@H](CN(C)C(=O)c1cnccn1)O2,-1.79% (inactive)
18,O=C(N[C@H]1CC[C@H](CCn2cc(C3(O)CCCC3)nn2)O[C@H]1CO)C1CC1,-0.0085% (inactive)
19,CO[C@@H]1CN(C)C(=O)c2ccc(NC(C)=O)cc2OC[C@@H](C)N(Cc2ccc(-c3ccccn3)cc2)C[C@H]1C,-0.357% (inactive)
20,Cc1noc(C)c1C(=O)N(C)C[C@H]1OCc2ccccc2-c2c(n(C)c3ccccc23)C(=O)N([C@@H](C)CO)C[C@H]1C,-2% (inactive)
21,CCS(=O)(=O)N[C@@H]1CC[C@@H](CC(=O)NCC2CC2)O[C@H]1CO,-0.0912% (inactive)
